Assay results reported in a collection of fitness landscapes (doi:10.1016/j.celrep.2020.107928).
Over roughly 81,000 sequences, “one-hybrid fitness for binding NBS DNA” has its median near -0.1; the highest 2% begin near 0.36. Only a selection was taken, and the highest values are over-represented in it overall.

B1: Caulobacter ParB omega fusion; a variant is named by its letters at X, in order, B8GW30 (parent)
chain: MESVVVGEPGMSEGRRGLGRGLSALLGEVDAAPAQAPGEQLGGSREAPIEILQRNPDQPRRTFREEDLEDLSNSIREKGVLQPILVRPSPDTAGEYQIVAGERAWRAAQRAGLKTVPIMVRELDDLAVLEIGIIENVQRADLNVLEEALSYKVLMEKFERTQENIAQTIGKSXSHVANXMRLLXLPDEVQSYLVSGELTAXHARAIAAAADPVALAKQIIEGGLSVRETEALARKAPNLSAGKSKGGRPPRVKDTDTQALESDLSSVLGLDVSIDHRGSTGTLTITYATLEQLDDLCNRLTRGI

Variants of: B1
Assay: one-hybrid fitness for binding NBS DNA (the Noc-binding site; scaled: cognate 1, non-cognate 0); higher = stronger binding
Details: with NBS DNA site
Procedure, shortened: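 The reporter was HIS3, with the binding site 19 bp from the promoter, in E. coli USO used for bacterial one-hybrid selection of Caulobacter ParB libraries with four specificity codons randomised. Growth was on M9 lacking histidine, with 0.1 mM IPTG and 5 mM 3-AT, for 48 hours at 37°C. Illumina sequencing covered plasmids before and after selection; three replicate libraries were pooled and variants with under 10 reads dropped. A fitness score is the log change in variant-to-wild-type read ratio, rescaled to the cognate and non-cognate references.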

one-hybrid fitness for binding NBS DNA, 0.275:
RKTC

one-hybrid fitness for binding NBS DNA, 0.526:
QSSR

one-hybrid fitness for binding NBS DNA, 0.284:
QMNH

one-hybrid fitness for binding NBS DNA, 0.557:
QMSR

one-hybrid fitness for binding NBS DNA, 1.02:
QMRR

one-hybrid fitness for binding NBS DNA, 0.55:
QMQR

one-hybrid fitness for binding NBS DNA, 0.628:
RRWS

one-hybrid fitness for binding NBS DNA, 0.461:
RYTT

one-hybrid fitness for binding NBS DNA, ≤ 0.2:
QQPN
QQIC
QQPP
QQIY
IMNC
QCIE
GPNL
RCPT
RRIP
RPPT
QIKI
GQNR
PQLG
QMQN
DMRR
QMHN
NMRR
QMQD
QMYF
QMHP
YCIR
PWLA
PATL
QMGC
QMNN
QMDF
QMDD
QMIP
KASM
RNWE
WRSG
HNPS
AKVR
ERAT
FHRT
HTGY
KAEC
QAVP
CWTT
THIP
NAAC
FHTW
GAEY
QHSN
QSSD
QKSN
QSSP
QHSD
QISP
QKSD
RKLW
VHYS
PGDT
KQTL
HGQT
APTM
HNIL
QTSD
QASH
QASP
QPSH
QGSR
QPSP
RVGY
YYRE
EWTK
SFAV
RSFI
ETCC
HGGG
QTAK
QMSN
QMSD
KFFY
TGSL
HQMR
YVSG
IRIE
RPTT
RTTD
RTTN
RHTD
RHTH
QQII
KSMI
KVWM
KATR
ALTC
AHCL
HGAA
HRGN
REMS
CAHR
LWHP
QELW
YGQC
WRES
YVSL
HMQS
LYTW
RMTL
RLTD
RLTN
RGTT
RKTP
RMTK
RETT
DHNC
YATH
QISK
CLVT
DRWC
SNWL
SNVR
DAAD
TRAA
DDQR
RATQ
RITG
RITF
RATK
TSFV
LPSF
RRWD
RRWP
RRWF
HLQS
MSNG
HQPF
PSTH
GLWQ
RYTN
RYTC
RYTP
RYTK
RYTH
RYTD
TSVC
LPCE
YSAT
QALP
QMLD
QKLP
QALH
QKLN
QSLH
QMLH
QSLD

one-hybrid fitness for binding NBS DNA, 0.435:
QQIR

one-hybrid fitness for binding NBS DNA, 0.421:
RITT

one-hybrid fitness for binding NBS DNA, 0.666:
RKTT

one-hybrid fitness for binding NBS DNA, 0.398:
QMIR

one-hybrid fitness for binding NBS DNA, 0.469:
RYTR

one-hybrid fitness for binding NBS DNA, 0.694:
RRPT

one-hybrid fitness for binding NBS DNA, 0.507:
QMYR

one-hybrid fitness for binding NBS DNA, 0.5:
QMLR

one-hybrid fitness for binding NBS DNA, 0.269:
RFTT

one-hybrid fitness for binding NBS DNA, 0.614:
QCSR

one-hybrid fitness for binding NBS DNA, 0.637:
QMNR

one-hybrid fitness for binding NBS DNA, 0.44:
QPSR

one-hybrid fitness for binding NBS DNA, 0.427:
RHTT

one-hybrid fitness for binding NBS DNA, 0.222:
RRWN

one-hybrid fitness for binding NBS DNA, 0.647:
QMHR

one-hybrid fitness for binding NBS DNA, 0.716:
RRTT

one-hybrid fitness for binding NBS DNA, 0.543:
RTTT

one-hybrid fitness for binding NBS DNA, 0.518:
RCTT

one-hybrid fitness for binding NBS DNA, 0.434:
RMTT

one-hybrid fitness for binding NBS DNA, 0.424:
QALR

one-hybrid fitness for binding NBS DNA, 0.454:
RLTT

one-hybrid fitness for binding NBS DNA, 0.453:
RYTS

one-hybrid fitness for binding NBS DNA, 0.289:
RCIT

one-hybrid fitness for binding NBS DNA, 0.365:
QQPR

one-hybrid fitness for binding NBS DNA, 0.401:
RRWH

one-hybrid fitness for binding NBS DNA, 0.491:
QKLR

one-hybrid fitness for binding NBS DNA, 0.65:
QKSR

one-hybrid fitness for binding NBS DNA, 0.482:
QASR

one-hybrid fitness for binding NBS DNA, 0.229:
QWSR

one-hybrid fitness for binding NBS DNA, 0.403:
QMDR

one-hybrid fitness for binding NBS DNA, 0.386:
QISR

one-hybrid fitness for binding NBS DNA, 0.415:
RATT

one-hybrid fitness for binding NBS DNA, 0.452:
QSLR

one-hybrid fitness for binding NBS DNA, 0.243:
RRTQ

one-hybrid fitness for binding NBS DNA, 0.228:
QISS

one-hybrid fitness for binding NBS DNA, 0.321:
QTSH

one-hybrid fitness for binding NBS DNA, 0.426:
RSTT

one-hybrid fitness for binding NBS DNA, 0.324:
QMER

one-hybrid fitness for binding NBS DNA, 0.591:
QMGR

one-hybrid fitness for binding NBS DNA, 0.51:
QHSR

one-hybrid fitness for binding NBS DNA, 0.331:
RRTG

one-hybrid fitness for binding NBS DNA, 0.786:
QTSR

one-hybrid fitness for binding NBS DNA, 0.323:
QMPR

one-hybrid fitness for binding NBS DNA, 0.221:
QMGK

one-hybrid fitness for binding NBS DNA, 0.788:
RRIT
